Screens from PubChem BioAssay.
Only some compounds are listed: those with a hit (about 2.6% of all), similar ones and a draw of the others.
LT uptake inh: inhibitors of anthrax lethal toxin internalization; Cells, anthrax lethal toxin internalization, FRET ratio (460/530); Potency, µM (highest dose often 40 µM), for inactives: at the highest dose activity change, negative = inhibition, hits mostly inhibitors; hit rate 0.67% among 70,000; AID 912; note: % is set by controls: 0 for no effect and ±100 for the full control effect; nearly all actives have a fitted effect of over 50% in size
SmPrx2 inh: inhibitors of Schistosoma mansoni peroxiredoxin 2. hit rate 0.07% among 65,000. Potency, µM. AID 448. S. mansoni Prx2 activity coupled to TGR/GSH (TGR is thioredoxin glutathione reductase), NADPH fluorescence loss, qHTS
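qHTS, coupled TGR/Prx2 format; 15 min compound preincubation at RT; reaction started with H2O2 (2.5 mM aliquot); kinetic NADPH fluorescence decrease, ex 365/em 450 nm.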
AmpC inh no det: inhibitors of E. coli AmpC beta-lactamase without detergent; P00811; hit rate 1.8% among 71,000; AmpC nitrocefin hydrolysis, absorbance 480 nm, no detergent; Potency, µM (highest dose often 28.7 µM), for inactives: top-dose activity change, negative = inhibition; note: % of control where 0% means no effect
Target sequence (P00811 whole entry, looked up): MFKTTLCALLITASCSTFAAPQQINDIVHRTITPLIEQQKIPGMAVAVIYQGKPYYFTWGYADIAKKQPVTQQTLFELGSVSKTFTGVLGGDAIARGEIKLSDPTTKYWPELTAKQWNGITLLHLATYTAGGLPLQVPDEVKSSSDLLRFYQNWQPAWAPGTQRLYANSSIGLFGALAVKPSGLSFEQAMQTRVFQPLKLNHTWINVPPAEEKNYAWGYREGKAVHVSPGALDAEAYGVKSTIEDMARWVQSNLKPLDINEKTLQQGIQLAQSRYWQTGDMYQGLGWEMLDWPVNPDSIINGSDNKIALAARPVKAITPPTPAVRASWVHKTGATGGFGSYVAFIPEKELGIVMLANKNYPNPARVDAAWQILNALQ
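AmpC, 20 mM phosphate pH 7.0; 15 min cpd preinc, RT; start with nitrocefin (800 uM stock); A480 kinetic read, 20 s intervals, 4 min. No-enzyme wells = negative control.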
AmpC det inh: blocks E. coli AmpC beta-lactamase in presence of detergent; P00811; purified AmpC, nitrocefin hydrolysis with detergent; Potency, µM (titrated, usually from 28.7 µM), inactives show at the top dose activity change, negative = inhibition; hit rate 0.09% among 71,000; AID 584; active = well fitted curve in the direction sought with a large enough effect; inconclusive = small, poorly fitted or top-dose-only effect; note: % is set by controls: 0 for no effect and ±100 for the full control effect
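E. coli AmpC (5.3 nM) in 20 mM phosphate pH 7.0 with 0.01% Triton X-100, preincubated 15 min RT with compound; nitrocefin (2 uL of 800 uM stock) hydrolysis followed by 480 nm absorbance every 20 s over 4 min.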
An asterisk follows results filed as active; u = inconclusive; x = no result given; [ ] = dose if it differs, or a comment. Unless noted, calls come from the whole dose curve. Potency is the fitted concentration of half-maximal effect.

SMILES | LT uptake inh | SmPrx2 inh | AmpC inh no det | AmpC det inh
COc1ccc(-c2nnc(SCC(=O)Nc3cccc(Cl)c3)o2)cc1 | 1.3% | >57 | 7.94µM* | 2.7%
CC(=O)N[C@@H](c1ccccc1)[C@]1(C)C[C@H]1[C@@H](C)C(=O)Nc1ccc2ccccc2c1 | -24.6% | >57 | 110.8% | 0.0%
Cc1c(C(=O)c2ccc3ccccc3c2)c2cccc3c2n1[C@H](CN1CCOCC1)CO3 | 2µM* | >25.6 | 115.0% | -5.7%
CCOC(=O)c1c(NC(=O)c2cccs2)sc2c1CCCC2 | -21.2% | x | -3.9% | 10.7%
C/C(=N\O)c1cccc[n+]1Cc1ccccc1 | -8.9%[8 µM] | >57 | 1.4%[5.75 µM] | -6.2%[5.75 µM]
CNC(=O)c1ccc2snnc2c1 | 2.6% | >57 | 3.98µM*[single pt active] | 9.6%
COc1ccccc1NC(=O)N1CCN(c2ccc3nncn3n2)CC1 | 6.3% | >57 | 3.98µM*[single pt active] | 15.0%
CCCC(=O)c1ccc(N2CCN(C(=O)c3ccccc3Br)CC2)c(F)c1 | 12.6µM* | >57 | 86.6% | -1.0%
Cc1ccc(-c2csc(NC(=O)c3ccno3)n2)cc1 | 12.9% | >57 | 7.94µM* | -2.6%
NCC[C@H](N)C(=O)O | -1.4%[8 µM] | >57 | 1.6%[5.75 µM] | -2.8%[5.75 µM]
COc1ccc2[nH]cc(CCNc3nc(-c4c(C)noc4C)nc4ccccc34)c2c1 | u | >57 | -12.8% | -4.1%
C=CC=O | 13.4% | x | -3.9% | 10.4%
COc1cccc(-c2cc(NCc3ccccc3)ncn2)c1 | 1.2% | >57 | 5.01µM* | 7.94µM*
O=C(O)CCc1c2ccc(=O)c(O)c-2oc2c(O)c(O)ccc12 | -25.6%[8 µM] | >57 | 2.51µM* | -26.4%[5.75 µM]
CC(C)(N)C(=O)N[C@@H]1C(=O)N2[C@@H]1SC(C)(C)[C@H]2C(=O)O | -3.0%[8 µM] | >57 | 0.501µM* | 1.26µM*
CC(C)C[C@@H](CC(=O)N[C@H](CC(=O)N[C@@H]1CCCC[C@H]1C(=O)N[C@H](CC(=O)N[C@@H](CCC(=O)O)CC(=O)O)Cc1c[nH]c2ccccc12)C(C)C)NC(=O)[C@@H]1CNCC[C@H]1N | -4.0% | >57 | 141.2% | -4.0%
c1ccc2c[n+](Cc3ccnc4ccccc34)ccc2c1 | 4.1%[8 µM] | >57 | -3.2%[5.75 µM] | -4.0%[5.75 µM]
COC(=O)[C@@]1(Cc2ccc(OC)cc2)[C@H]2c3cc(C(=O)N(C)C)n(CCN4CNCC4=O)c3C[C@H]2CN1C(=O)c1ccccc1 | -0.6% | >57 | 176.0% | 1.6%
O=C(O)c1ccc(NS(=O)(=O)c2ccsc2C(=O)O)c(O)c1 | -5.2% | x | x | x
CC(C)=C[C@H]1[C@@H](COC(=O)c2ccccc2Cl)C1(C)C | -11.9%[8 µM] | >57 | 1.4%[5.75 µM] | -1.6%[5.75 µM]
CC(=O)c1ccc(OCC(O)CN2C(C)CCCC2C)cc1 (stereo unspecified) | -10.1% | >57 | 3.98µM*[single pt active] | 12.1%
COc1ccc2[nH]cc(CCNC(=O)C3CCCNC3=O)c2c1 (stereo unspecified) | -2.4% | >57 | 2.51µM*[single pt active] | 9.9%
C1CCCNCC1 | -5.3% | x | -6.1% | 9.7%
CN=C1N[C@H](c2ccccc2)N(c2ccccc2)S1 | 25.1µM* | >57 | 10.1% | -3.4%
COc1ccc(-c2cnc(SCC(=O)Nc3ccc4c(c3)OCO4)n2Cc2ccco2)cc1 | u | >57 | -11.1% | -3.2%
SMILES | LT uptake inh | SmPrx2 inh | AmpC inh no det | AmpC det inh
COc1cccc(-c2cc(C(=O)Nc3ccc(OC)c(OC)c3)no2)c1 | -13.4% | >57 | 31.7% | -5.2%
CCOC(=O)N1CCN(c2c(NCCCN(CC)c3cccc(C)c3)c(=O)c2=O)CC1 | 1.3% | >57 | 83.6% | -2.6%
CC(=O)c1ccc(OCC(O)CN2CCCC(C)C2)cc1 (stereo unspecified) | 8.8% | >57 | 3.16µM*[single pt active] | 13.9%
C[C@@]1(C(=O)O)CCC[C@@H]1C(=O)O | -0.6%[8 µM] | >57 | -1.4%[5.75 µM] | 0.0%[5.75 µM]
COc1ccc(-c2ccc3c(n2)CCCN3C[C@H](O)CN2CCCc3nc(C)c(C)cc32)cc1 | -3.4%[8 µM] | x | x | x
Cc1nc2cnc(N3CCOCC3)nc2n(C[C@H]2CCCO2)c1=O | -6.1% | >57 | 7.8% | 0.3%
C=CS(=O)(=O)c1ccc(Oc2ccc(S(=O)(=O)C=C)cc2)cc1 | 3.98µM* | u | 14.6% | 1.6%
CCOC(=O)c1ccccc1NC1c2ccccc2C(=O)N1c1ccc(C)cn1 (stereo unspecified) | u | >57 | 3.98µM*[single pt active] | 13.4%
CCN1CCN(C(=O)CSCc2nc(-c3ccc(OC)c(OC)c3)oc2C)CC1 | u | >57 | 3.98µM*[single pt active] | 11.5%
CCCOc1cccc(C(=O)Nc2cccc(NC(=O)c3ccco3)c2)c1 | 5.01µM* | x | -13.6% | 4.4%
CO[C@@H]1COC(=O)[C@H]2CCCN2C(=O)[C@@H](C)COC(=O)CCC[C@H]1C | -5.6%[8 µM] | x | x | x
C[C@@H](C(=O)Nc1ccc2ccccc2c1)[C@H]1C[C@]1(C)[C@H](NC(=O)OCc1ccccc1)c1ccccc1 | u | >57 | 7.94µM* | 1.7%
CC(=O)c1ccc(OCC(O)CN2C(C)(C)CC(O)CC2(C)C)cc1 (stereo unspecified) | 0.5% | >57 | 3.98µM*[single pt active] | 13.9%
Cc1ccc2c(c1)N(CC(=O)NCC1COc3ccccc3O1)C(=O)CO2 (stereo unspecified) | -7.3% | >57 | 48.6% | 9.6%
O=C(CSc1nnc2scc(-c3ccccc3)n12)NCc1ccc2c(c1)OCO2 | 9.4% | >57 | -2.3% | 11.9%
COCC(=O)N1CCC2(CCCN(Cc3nccs3)C2)CC1 | 21.6% | >57 | -10.3% | 0.7%
COc1cccc(-n2c(Cc3cc(=O)[nH]c(=O)[nH]3)nnc2SCc2cccnc2)c1 | -1.4% | >57 | 3.98µM*[single pt active] | 13.6%
O=C(O)c1cccc(C[C@H](Br)C(=O)O)c1 | -1.8%[8 µM] | >57 | -2.0%[5.75 µM] | 0.9%[5.75 µM]
O=c1c(-c2ccccc2)nc2cnc(N3CCNCC3)nc2n1-c1ccccc1 | u | >57 | 42.1% | -2.6%
COc1cccc(-c2nn(C)c3sc(C(=O)N4CCN(c5ccccn5)CC4)cc23)c1 | 10µM* | >57 | 97.0% | -2.9%
Cn1c(Cn2c(=O)sc3ccccc32)nnc1SCC(=O)Nc1cccc(F)c1 | -2.1% | >57 | 3.98µM*[single pt active] | 12.6%
CC1(C)S[C@@H]2[C@H](NC(=O)C3(N)CCCCC3)C(=O)N2[C@H]1C(=O)O | -12.4%[3.58 µM] | >57 | 0.00631µM* | 0.0126µM*
Cc1c(C(=O)N2CCCC2)oc2c1-c1[nH]ncc1CC2 | 6.2% | >57 | 3.98µM*[single pt active] | 10.2%
Clc1nc(Cl)nc(Nc2ccccc2Cl)n1 | -14.9% | x | -2.0% | 13.3%
COc1ccc2c(c1)CCc1c(C(=O)Nc3cc(C)n(Cc4ccc(Cl)cc4)n3)noc1-2 | 4.9% | >57 | 7.94µM* | -3.0%
CCc1c(C)nc2cc(-c3cc(OC)cc(OC)c3)nn2c1N1CCCC1 | 12.6µM* | >57 | 88.5% | -1.5%
COC(=O)c1ccc(C(NC(=O)OCc2ccccc2)/C(=C/[C@@H](C)C(=O)NCc2ccc(-c3ccccc3)cc2)c2cccnc2)cc1 (stereo partly specified) | 10.9% | x | 36.1% | 12.4%
COc1ccc(O[C@H]2C=C[C@@H](c3ccccc3)O[C@H]2COC(=O)CC/C(C)=N\O[C@@H](C)CN2CCCc3nc(C)c(C)cc32)cc1 | -1.7%[8 µM] | x | x | x
